# Reference: PubChem BioAssay AID488969 (Vanderbilt High Throughput Screening Facility, 2010)
# Over roughly 110,000 compounds, “z-score” has its median near -0.1; the highest 2% begin near 2. Only a selection was taken, and the highest values are over-represented in it overall. The source made the active and inactive calls.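 The calls were made as follows: active = z-score in the third read window above 3 or below -3; inactive = the rest.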
# Biological target: Metabotropic glutamate receptor 8 (Rattus norvegicus) (UniProt P70579)
# Sequence (P70579 whole entry, looked up): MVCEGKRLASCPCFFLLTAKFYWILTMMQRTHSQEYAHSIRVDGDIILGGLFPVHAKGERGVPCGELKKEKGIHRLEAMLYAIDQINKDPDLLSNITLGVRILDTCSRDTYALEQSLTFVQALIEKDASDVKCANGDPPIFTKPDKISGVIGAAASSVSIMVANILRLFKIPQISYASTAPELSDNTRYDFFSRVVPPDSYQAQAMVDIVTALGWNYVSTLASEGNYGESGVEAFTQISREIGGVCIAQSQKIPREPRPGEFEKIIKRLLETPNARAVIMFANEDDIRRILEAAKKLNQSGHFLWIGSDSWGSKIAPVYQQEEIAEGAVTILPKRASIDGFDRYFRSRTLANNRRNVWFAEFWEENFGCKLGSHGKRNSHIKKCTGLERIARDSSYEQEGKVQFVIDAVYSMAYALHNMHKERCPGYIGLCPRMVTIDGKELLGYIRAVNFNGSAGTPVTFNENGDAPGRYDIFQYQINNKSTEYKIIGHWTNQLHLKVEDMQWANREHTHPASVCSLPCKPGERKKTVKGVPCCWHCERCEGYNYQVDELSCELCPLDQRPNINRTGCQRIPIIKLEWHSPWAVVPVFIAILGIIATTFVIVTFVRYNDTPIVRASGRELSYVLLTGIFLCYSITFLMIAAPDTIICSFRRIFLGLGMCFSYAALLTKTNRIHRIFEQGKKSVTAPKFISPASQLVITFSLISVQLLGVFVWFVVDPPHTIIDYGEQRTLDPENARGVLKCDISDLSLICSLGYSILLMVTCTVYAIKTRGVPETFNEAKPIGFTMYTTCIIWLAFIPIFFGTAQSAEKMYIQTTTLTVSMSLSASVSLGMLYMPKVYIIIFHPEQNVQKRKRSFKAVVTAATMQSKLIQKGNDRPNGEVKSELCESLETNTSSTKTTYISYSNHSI
# Experiment: mGluR8 Gi/Go-coupled signaling modulation – cell-based, rat, thallium flux, HTS, primary screen (AID 488969)
# Conditions: HEK293 rat mGluR8, GIRK (G protein-gated inwardly rectifying potassium channel) thallium flux, FluoZin2; at 10 µM; stronger effect = higher value; submaximal glutamate (EC20) added with thallium
row,SMILES,z-score
1,Nc1ccc(S(=O)(=O)N2CCCC2)cc1,-0.115
2,Oc1[nH]c2ccccc2c1N=Nc1nc2ccccc2s1,2.12
3,COc1ccc2[nH]c(=O)c(CN(C(=O)c3ccccn3)c3ccccc3)cc2c1,-0.101
4,Nc1nc2n(n1)C(c1ccco1)CC(c1ccccc1)N2 (stereo not drawn),-0.0773
5,O=C(CSc1nc(-c2ccc(F)cc2)cs1)N1CCc2ccccc21,-0.119
6,COC(=O)c1sc(N)nc1C(C)(C)C,-0.167
7,Cc1nc2cc(C(=O)OCC(=O)Nc3ccc(C#N)cc3)ccc2n1-c1ccccc1,-0.0383
8,Cc1cccc(-n2c(-c3csc(C)c3C)n[nH]c2=S)c1,0.00757
9,CCOC(=O)CSC1=C(C#N)C(=O)NC(c2ccc(OC)c(OC)c2)S1 (stereo not drawn),6.39 (active)
10,O=C(CNc1n[nH]c(=O)[nH]c1=O)N/N=C/c1cccnc1,-0.114
11,Cc1onc(-c2ccccc2Cl)c1C(=O)Nc1cccc2nsnc12,1.17
12,CCOC(=O)Cc1csc(NC(=S)NC(=O)c2ccc(Cl)cc2)n1,2.1
13,Cc1ccccc1NC(=O)C1CCCN1S(=O)(=O)c1cccc2cccnc12 (stereo not drawn),-0.0844
14,O=C(O)C1C2C=CC(O2)C1C(=O)Nc1ccc(S(=O)(=O)N2CCc3ccccc32)cc1 (stereo not drawn),-0.0204
15,N#CCN1C(=S)N=C(Nc2cccc(Cl)c2)C12CCCCC2,2.57
16,CC(C#N)Sc1ncnc2sc3c(c12)CCC3 (stereo not drawn),0.00954
17,COc1ccc(OC)c(N(CC(=O)NCc2cccnc2)S(C)(=O)=O)c1,0.361
18,CCCn1nnc(NC(=O)COc2ccc(Cl)cc2)n1,-0.244
19,Cc1ccc(NC(=O)CCn2cccc2)cc1Cl,-0.079
20,CC(C)NS(=O)(=O)c1ccc(NC(=O)C2CC3C=CC2C3)cc1 (stereo not drawn),-0.0807
21,O=C1c2ccccc2NC(c2ccco2)N1O (stereo not drawn),-0.422
22,Cc1noc(/C=C/N(C)C)c1S(=O)(=O)N1CCCC(C(=O)NC2CCCCC2)C1 (stereo not drawn),-0.19
23,COc1ccccc1N1C(=O)C2ON(c3ccccc3)C(c3ccc(N(C)C)cc3)C2C1=O (stereo not drawn),0.0686
24,Cc1nn(C(C)C(=O)N2CCCCC2)c(=O)c2c1sc1ccccc12 (stereo not drawn),-0.115
25,CCOc1ccc(N2C(=O)CC(SC(=NC)Nc3ccc(F)cc3)C2=O)cc1 (stereo not drawn),3.7 (active)
26,COC(=O)c1ccc(NC(=O)C(=O)N2CCN(C(=S)NCCc3ccccc3)CC2)cc1,-0.154
27,O=C1CN=C(Nc2ccc(Cl)cc2)N1c1ccccc1,-0.0445
28,O=C1C2C3C=CC([C@@H]2C(=O)N1c1nccs1)C31CC1 (stereo partly drawn),-0.0608
